Reference: PubChem BioAssay AID2060323 (National Center for Advancing Translational Sciences (NCATS), 2025)
Results filed as inconclusive are left out. Active and inactive are the calls of the source. Calls come from the whole dose curve; as a rule, active = well fitted activation curve with a large enough effect; inconclusive = small, poorly fitted or top-dose-only effect; inactive = no such curve, though single readings can be large or run the other way.

What follows are compounds tested against Cellular tumor antigen p53 (Homo sapiens) (UniProt P04637) (assay: Confirmatory qHTS for small molecule compounds that upregulate eGFP-tagged delta133p53alpha (in C-terminal) cells.). Conditions: delta133p53alpha-eGFP (C-terminal) reporter cells, GFP fluorescence upregulation; series mostly up to 57.5 µM; activation (upregulation): at the top concentration.
Description: Assay Development and Screening Technology
National Center for Advancing Translational Sciences (NCATS),
National Institute of Health (NIH), Rockville, Maryland
Cellular senescence (CS) is one of the hallmarks of aging and age-related diseases. Senescent cells are characterized by an irreversible growth arrest, an increase in senescence-associated beta-galactosidase (SA-beta-gal) activity and p16INK4a expression, an activation of the DNA damage response pathways, and the emergence of a senescence-associated secretory phenotype (SASP).
Delta133p53alpha, a human/primate-specific p53 protein isoform, delays or inhibits the induction of CS and SASP in various types of human cells, including progeria-derived fibroblasts, primary normal astrocytes, and CD8+ T lymphocytes. Induction of delta133p53alpha with small molecule compounds may provide therapeutic opportunities for inhibition of senescence/SASP-associated pathologies in progeria syndromes, astrocyte-mediated neuroprotection in neurodegenerative diseases, and possibly prevention and treatment of a wider range of senescence- and aging-associated diseases.
Here we report the development and validation of a cell-based quantitative high throughput screening (qHTS) assay in 1,536-well format. This qHTS assay uses the NCI-H358 cell line with doxycycline-inducible expression of enhanced green fluorescent protein (eGFP)-tagged delta133p53alpha, which allows efficient and highly quantitative measurement of the protein levels.
PROTOCOL TABLE (as described by Inglese J, Shamu CE and Guy RK. 2007)
SEQUENCE No. (e.g., 1, 2, 3, etc.); […] (e.g., Cells, Incubation, Reagent, etc.); VALUE; DESCRIPTION.
1; Cells; 4uL; 800 doxycycline treated cells / well in doxycycline-free media, 1536-well black, clear-bottom low base Aurora microplates.
2; Compounds; 23 nL; Kalypsis pin tool (Wako) equipped with 1536-well pin heads, 5-azacytidine positive control.
3; Incubation; 24 hr; 37C, 5% CO2; 95% relative humidity.
4; Aspiration; 1x; BioTek EL406 washer dispenser (Agilent).
5; Fixing; 3.5% paraformaldehyde, BioTek EL406 washer dispenser (Agilent).
6; Washing; 1x PBS; BioTek EL406 washer dispenser (Agilent).
7; Nuclei staining; 1:1000 dilution of Hoechst 33342 (Thermofisher), BioTek EL406 washer dispenser (Agilent).
8; Incubation; 20 min; in the dark at room temperature.
9; Washing; 2x, 1x PBS (ThermoFisher), BioTek EL406 washer dispenser (Agilent).
10; Reagent; 10 uL; 1x PBS per well, sealed with clear adhesive tape.
11; Detection; Fluorescence, Acumen eX3 laser scanning cytometer (STP Labtech), GFP filters […].
NOTES (numbers refer to sequence numbers above).
1. NCI-H358 cells expressing eGFP-tagged delta133p53alpha were grown in T75 culture flasks and treated with doxycycline for 24h, at 10 ng/ml for eGFP-D133p53a cells (N-terminal cell) and 100 ng/ml for D133p53a-eGFP cells (C-terminal cells). Cells were trypsinized, counted using a Counted 3 Automated Cell Counter (Thermo Fisher), and diluted to a concentration of 200,000 cells/ml. A Multidrop Combi Reagent Dispenser (ThermoFisher) was used to dispense 800 cells/well in […] of doxycycline-free media, into 1536-well black/clear bottom low base plates (AuroraMicroplates).
2. After plating cells, 23 nl of compound library, DMSO vehicle control or positive control (5-azacytidine) were transferred by Pin Tool (Wako). The plate map layout was the same for each plate: (column 1) non-doxycycline treated cells + DMSO vehicle control; (column 2) doxycycline treated cells + DMSO vehicle control baseline; (column 3) doxycycline treated cells + positive control 57.5 uM final concentration 5-azacytidine; (column 4) doxycycline treated cells + serial dilution of 5-azacytidine, 16-point 1:2 titration spanning 1.8 nM to […] final concentration; (columns 5-48) doxycycline treated cells + titration of library compounds.
3. Cells were incubated at 37 °C, 5 % CO2, 95% RH with breathable metal lid for 24h.
4-10. […]

Chain of Cellular tumor antigen p53 (Homo sapiens) (P04637 whole entry, looked up): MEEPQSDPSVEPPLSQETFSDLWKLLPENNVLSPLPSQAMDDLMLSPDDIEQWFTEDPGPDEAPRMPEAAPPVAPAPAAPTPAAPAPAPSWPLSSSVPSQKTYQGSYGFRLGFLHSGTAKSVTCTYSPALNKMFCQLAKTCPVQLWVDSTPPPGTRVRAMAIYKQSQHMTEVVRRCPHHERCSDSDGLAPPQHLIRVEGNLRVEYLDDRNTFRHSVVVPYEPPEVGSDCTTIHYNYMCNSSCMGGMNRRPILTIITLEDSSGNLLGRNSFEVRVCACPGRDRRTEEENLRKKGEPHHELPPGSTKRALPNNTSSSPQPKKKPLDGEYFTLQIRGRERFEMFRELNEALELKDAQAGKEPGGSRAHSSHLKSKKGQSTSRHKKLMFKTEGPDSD

Structure (SMILES)	Potency	activation (upregulation)
CCn1cnc2c(Nc3cccc(Cl)c3)nc(N[C@@H]3CCCC[C@@H]3N)nc21	9.68 µM (active)	
CC1=NN=C(c2ccc(N)cc2)c2cc3c(cc2C1)OCO3	34.3 µM (active)	
Cc1c2ccncc2c(C)c2c1[nH]c1ccccc12	3.06 µM (active)	
CN1C2CCC1CC(OC(c1ccccc1)c1ccccc1N)C2 (centres undefined)		-13.1% (inactive)
c1ccc2c(c1)OCC(C1=NCCN1)O2 (centres undefined)		18.9% (inactive)
N[C@H](CCCCCP(=O)(O)O)C(=O)O		0.294% (inactive)
O=C1/C(=C\c2ccccc2)C[C@@]2(O)[C@H]3Cc4ccc(O)c5c4[C@@]2(CCN3CC2CC2)[C@H]1O5	15.3 µM (active)	
CP(=O)(O)C1=CCNCC1		-6.67% (inactive)
C[C@]12Cc3cn4c(nc3C=C1CCC1C2CC[C@@]2(C)[C@H]1CC[C@@]2(O)C#N)nc1ccccc14 (some centres undefined)	19.3 µM (active)	
CC[C@@]1(O)C(=O)OCc2c1cc1n(c2=O)Cc2cc3ccccc3nc2-1	1.72 µM (active)	
CC1(C(=O)O)C2CCC(O2)C1(C)C(=O)O (centres undefined)		47.5% (inactive)
CC(=O)[C@H]1CC[C@H]2[C@@H]3CC[C@H]4C[C@](C)(O)CC[C@]4(C)[C@H]3CC[C@]12C		25.2% (inactive)
c1ccc2c(c1)[I+]c1ccccc1-2	19.3 µM (active)	
CCS(=O)(=O)Nc1cccc(C(=C2CCCCC2)c2cnc[nH]2)c1		-16.3% (inactive)
